# The panel holds about 83,000 compounds, 20% with a hit somewhere; the sample as a whole holds those more often.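 Testing used 96-well plates and a 48-hour single-concentration exposure. Example: -40 means 40% of the starting cells died.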 Unmarked numbers belong to inactive results. Active and inactive are the calls of the source. Rule for the calls: active = growth percent below 10; inactive = the rest.
# Columns and labels:
# Test in all cases: NCI-60 one-dose screen, 48 h (100 = growth as untreated, 0 = no growth, -100 = all killed)
# Conditions in all cases: 10 µM
# 786-0 renal = test system: 786-0 renal
# MALME-3M melanoma = test system: MALME-3M melanoma
# UACC-257 melanoma = test system: UACC-257 melanoma
# SN12C renal = test system: SN12C renal
# TK-10 renal = test system: TK-10 renal
# ACHN renal = test system: ACHN renal
# CAKI-1 renal = test system: CAKI-1 renal
# A498 renal = test system: A498 renal
# RPMI-8226 leukemia = test system: RPMI-8226 leukemia
# OVCAR-8 ovarian = test system: OVCAR-8 ovarian
# OVCAR-4 ovarian = test system: OVCAR-4 ovarian
# SK-OV-3 ovarian = test system: SK-OV-3 ovarian
# IGROV1 ovarian = test system: IGROV1 ovarian
# OVCAR-3 ovarian = test system: OVCAR-3 ovarian
# BT-549 breast = test system: BT-549 breast
# MDA-MB-435 melanoma = test system: MDA-MB-435 melanoma
# MCF7 breast = test system: MCF7 breast
# HCT-116 colon = test system: HCT-116 colon
# HCC-2998 colon = test system: HCC-2998 colon
# KM12 colon = test system: KM12 colon
Structure (SMILES),growth (786-0 renal),growth (MALME-3M melanoma),growth (UACC-257 melanoma),growth (SN12C renal),growth (TK-10 renal),growth (ACHN renal),growth (CAKI-1 renal),growth (A498 renal),growth (RPMI-8226 leukemia),growth (OVCAR-8 ovarian),growth (OVCAR-4 ovarian),growth (SK-OV-3 ovarian),growth (IGROV1 ovarian),growth (OVCAR-3 ovarian),growth (BT-549 breast),growth (MDA-MB-435 melanoma),growth (MCF7 breast),growth (HCT-116 colon),growth (HCC-2998 colon),growth (KM12 colon)
CC[C@]12C=CCN3CC[C@@]4(c5ccc(OC)cc5N(C)[C@H]4[C@@](O)(C(=O)OC)[C@@H]1OC(=O)CCC[P+](c1ccc(C)cc1)(c1ccc(C)cc1)c1ccc(C)cc1)[C@@H]32,-88% (active),-94.4% (active),-92.7% (active),-88.1% (active),-88.5% (active),-97.8% (active),-95.3% (active),-88.6% (active),-56.3% (active),-85% (active),-73.5% (active),-81% (active),-89.5% (active),-61.9% (active),-96.9% (active),-57.5% (active),-76.3% (active),-93.4% (active),-91.4% (active),-76.1% (active)
O=C(/C=C/c1ccco1)c1nc2ccccc2n1Cc1ccc(Br)cc1,23%,44.2%,36.9%,43.4%,77.1%,48.7%,47.5%,105%,-5.78% (active),46.7%,46.5%,103%,31.6%,22%,6.02% (active),15.2%,2.72% (active),8.16% (active),12.7%,20.7%
CCOP(=O)(CC(F)(F)C(F)(F)F)OCC,15.2%,-70.4% (active),-31.4% (active),62.1%,17%,-23.1% (active),2.63% (active),126%,7.92% (active),-80.2% (active),-14.9% (active),111%,60.2%,-61.5% (active),49%,18.4%,9.98% (active),-70.7% (active),86.3%,89.3%
COC(=O)c1ccc(-n2cc(CCCN(CCNc3ccnc4cc(Cl)ccc34)C(=O)CCC(=O)O[C@@H]3O[C@@H]4OC5(C)CC[C@H]6[C@H](C)CC[C@@H]([C@H]3C)[C@@]46OO5)nn2)cc1,52.4%,-61.5% (active),35%,44%,60.5%,36.3%,44.5%,100%,19.7%,20.9%,46.2%,85.6%,40.4%,43.4%,43.2%,22.2%,-49.6% (active),26%,49.5%,32.6%
CC12CCC3(CCC(=O)NCCCNc4ccnc5cc(Cl)ccc45)[C@@](C)(OO[C@]3(C)O1)O2,-22.7% (active),17.5%,51.1%,-15.1% (active),-17.8% (active),-10.1% (active),-25% (active),85.3%,22.2%,-1.11% (active),33.1%,13.1%,-23.3% (active),30.8%,-7.38% (active),18.3%,9.36% (active),9.58% (active),22.8%,9.24% (active)
Cc1ccc2[nH]c(=S)n(-c3ccc(F)cc3)c(=O)c2c1,91.4%,96.4%,104%,92.2%,102%,101%,97.3%,98.3%,91.5%,103%,104%,122%,106%,114%,93.7%,104%,95%,96.3%,111%,103%
C[C@H]1[C@@H](Oc2ccc(-c3cn(-c4ccnc5cc(Cl)ccc45)nn3)cc2)O[C@@H]2OC3(C)CC[C@H]4[C@H](C)CC[C@@H]1[C@@]24OO3,35.1%,13.7%,41.1%,24.3%,35.4%,14.3%,25.6%,95%,23%,16%,40.9%,52.3%,34.3%,32.7%,24.9%,35.6%,19.3%,15.8%,48.8%,25.6%
C[C@H]1[C@H](OC(=O)CCC(=O)N(CCCc2cn(-c3ccc(C#N)cc3)nn2)CCNc2ccnc3cc(Cl)ccc23)O[C@@H]2OC3(C)CC[C@H]4[C@H](C)CC[C@@H]1[C@@]24OO3,50.7%,13.3%,58.3%,58.9%,54.2%,44.5%,40.8%,110%,27%,22.3%,41.9%,84.4%,44.5%,45.2%,24.2%,28.8%,-28% (active),21.9%,70.3%,31.4%
CN(C)CCc1cn(C2CCC2)c2cccc(O)c12,50%,46.5%,41.8%,68%,103%,84.6%,42.3%,95%,24.4%,96.6%,86.6%,92.9%,84.2%,93.6%,68.1%,45.9%,22.4%,31.6%,-46.1% (active),76.1%
COP(=O)(CC(F)(F)C(F)(F)F)OC,-3% (active),-59.1% (active),-36.5% (active),76.2%,-40.6% (active),-97.6% (active),10.3%,131%,12.3%,-75.6% (active),-13.4% (active),118%,50.2%,-3.42% (active),37.3%,9.6% (active),3.91% (active),-60.6% (active),91%,94.6%
C#CC[Se]C(=O)c1ccc(C(=O)[Se]CC#C)s1,82.2%,98.1%,90.7%,85.9%,84.8%,43.6%,106%,101%,86%,75.6%,103%,110%,85.5%,84.5%,101%,95.8%,91.5%,14%,94.7%,42.8%
C[C@H]1[C@H](OC(=O)CCC(=O)N(CCCc2cn(-c3ccc(CN4CCOCC4)cc3)nn2)CCNc2ccnc3cc(Cl)ccc23)O[C@@H]2OC3(C)CC[C@H]4[C@H](C)CC[C@@H]1[C@@]24OO3,-65% (active),-90% (active),-69.8% (active),23.2%,48.8%,23.1%,21.4%,93.6%,3.71% (active),19.4%,45.9%,74.2%,38%,38.3%,5.43% (active),18.4%,11.2%,-8.13% (active),40.1%,24.7%
O=C([Se]C1C=CCCC1)c1ccc(C(=O)[Se]C2C=CCCC2)s1 (stereo not given),-92.7% (active),-85.7% (active),-74.7% (active),-81.8% (active),-80.9% (active),-67% (active),-61.6% (active),20.6%,-43.1% (active),-97.6% (active),-95.3% (active),-97.5% (active),-90.4% (active),-92.4% (active),-65.7% (active),-61.2% (active),-37.1% (active),-43.1% (active),-67.8% (active),-64.9% (active)
CC[C@]12C=CCN3CC[C@@]4(c5ccc(OC)cc5N(C)[C@H]4[C@@](O)(C(=O)OC)[C@@H]1OC(=O)CCCC[P+](C1CCCCC1)(C1CCCCC1)C1CCCCC1)[C@@H]32,-36% (active),-95.9% (active),-82.1% (active),-57.9% (active),-64.1% (active),18.7%,-24.1% (active),-0.0449% (active),-45% (active),-6.33% (active),12.4%,-22.3% (active),-84.7% (active),-60.3% (active),-97.4% (active),-90.5% (active),-64.2% (active),4.69% (active),-87.8% (active),-71.1% (active)
CC1=C2C(=C[C@@](C)(COP(=O)(Oc3ccccc3)Oc3ccccc3)[C@@H]2O)C(=O)[C@@](C)(O)C12CC2,-16.1% (active),-96.7% (active),-41.2% (active),-76.3% (active),-22.2% (active),-56.8% (active),-19.5% (active),-39.4% (active),9.34% (active),-68.5% (active),-72.9% (active),-79.5% (active),-75.8% (active),-75.4% (active),-2.47% (active),-77.1% (active),4.25% (active),0.872% (active),-85.5% (active),-29.3% (active)

# — PubChem BioAssay (NCI)
